# Bioassay records as filed in PubChem BioAssay.
# Nrf2 inh: inhibitors of Nrf2 signaling; 360,000 tested, 2.1% active; Potency, µM (doses to about 46 µM), hits mostly inhibitors; A549 ARE-Fluc reporter, luciferase luminescence, 18-24 h; AID 504444; note: nearly all actives have a fitted effect of over 60% in size
#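 A549 ARE_Fluc cells, 5000/well, 5% FBS OPTI-MEM; compounds in dose-response, 18-24 h at 37 °C/5% CO2; CellTiter-Fluor viability read (Ex 405/Em 525), then BugLite luciferase luminescence = Nrf2 activity.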
# KB-V1 cytotox: kills drug-selected multidrug resistant KB-V1 cells; KB-V1 MDR cells viability, CellTiter-Glo, 72 h; Potency, µM (top dose mostly 46.1 µM), hits mostly cytotoxic; 400,000 tested, 3.4% active; AID 1347076; note: nearly all actives have a fitted effect of over 60% in size
#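 Readout: CellTiter-Glo luminescence, 10 min after addition. Cells: KB-V1 MDR subline, 72 h at 37 degrees C with compound. Analysis: corrected, normalized data fitted to concentration-effect curves.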
# Giardia killer: kills Giardia lamblia. Giardia lamblia trophozoite viability. 340,000 tested, 0.15% active. activity change, % at 7.66 µM, hits read low; in the data active = activity change below about -80%; inconclusive = between about -30% and that limit;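 note: parasites exposed to compound for two days anaerobically before the ATP read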
#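 Each well holds 100 Giardia trophozoites and compound. After two days (48 hrs) at 37 deg C in anaerobic conditions, ATP is quantified by luminescence.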
# A549 tox: A549 cytotoxicity, counter-screen for Nrf2 inhibitors | A549 ARE-Fluc cells, CellTiter-Fluor viability, 18-24 h | Potency, µM (titrated, usually from 46 µM), hits mostly inhibitors | 390,000 tested, 0.16% active
#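 Cytotoxicity counterscreen: CellTiter-Fluor fluorescence was measured in A549 ARE_Fluc cells after 18-24 h of compound exposure in a concentration series. The subsequent BugLite luminescent read reports ARE-luciferase activity.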
# KB-3-1 cytotox: KB-3-1 parental cell cytotoxicity; 400,000 tested, 1.4% active; Potency, µM (doses to about 46.1 µM), actives largely listed as cytotoxic; KB-3-1 viability, CellTiter-Glo ATP luminescence, 72 h; note: nearly all actives have a fitted effect of over 60% in size
#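 72 h, 37 °C compound treatment of KB-3-1 parental cells; CellTiter-Glo added, 10 min, luminescence read. Data corrected against DMSO-only plates and normalized before curve fitting.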
# PI4K2A block: PI4K2A (human) kinase inhibition; activity change, negative = inhibition, % at 76.9 µM; AID 1346378; purified PI4K2A, ADP-Glo luminescence, 1 h; stronger effect = lower value; 420,000 tested, 0.13% active; Q9BTU6; in the data active = activity change below about -50%; inconclusive = mostly about -30% to -49%
# Target sequence (Q9BTU6 whole entry, looked up): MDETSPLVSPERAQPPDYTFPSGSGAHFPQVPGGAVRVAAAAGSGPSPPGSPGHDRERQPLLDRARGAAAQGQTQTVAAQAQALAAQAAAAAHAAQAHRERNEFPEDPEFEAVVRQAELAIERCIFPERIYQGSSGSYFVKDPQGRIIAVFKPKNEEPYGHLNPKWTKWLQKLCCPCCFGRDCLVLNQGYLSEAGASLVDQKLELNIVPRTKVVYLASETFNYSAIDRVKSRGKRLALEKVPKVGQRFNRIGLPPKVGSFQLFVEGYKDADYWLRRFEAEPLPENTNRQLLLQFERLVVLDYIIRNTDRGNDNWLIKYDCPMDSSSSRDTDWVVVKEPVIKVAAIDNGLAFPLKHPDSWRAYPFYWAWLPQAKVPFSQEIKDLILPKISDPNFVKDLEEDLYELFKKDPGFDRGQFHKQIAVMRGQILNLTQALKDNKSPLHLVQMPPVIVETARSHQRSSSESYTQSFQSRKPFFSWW
#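 ADP-Glo luminescence measured ADP generated by PI4K2A enzyme (4 ug/mL before mixing) with 1.2 mM PI substrate (pre-mix) and 300 microM ATP (pre-mix). Tris pH7.5 buffer with MgCl2, Triton X-100; 1 h reaction at ambient temperature.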
# A number is an active result; – = inactive; ? = inconclusive; · = not tested or not shown; ! = not active in a repeat. An excerpt weighted towards active compounds, which were near 5.7% of everything screened. Unless noted, calls come from the whole dose curve; as a rule, active = well fitted curve in the direction sought with a large enough effect; inconclusive = small, poorly fitted or top-dose-only effect, or another doubt; inactive = no such curve, though single readings can be large; an effect the other way counts as inactive or inconclusive.
SMILES,Nrf2 inh,KB-V1 cytotox,Giardia killer,A549 tox,KB-3-1 cytotox,PI4K2A block
O=C(NCc1ccco1)c1ccc(COc2ccccc2Cl)cc1,?,–,–,–,–,–
CCN(CC(=O)Nc1ccc2c(c1)OCCO2)Cc1nc2cc(Cl)ccc2c(=O)[nH]1,–,21µM,–,–,–,–
COc1ccc(C2=NN(C(=O)c3cccs3)C(c3ccccc3O)C2)cc1 (stereo not given),23µM,–,–,?,–,–
Cc1onc(C(=O)Nc2ccc(OC(F)(F)F)cc2)c1[N+](=O)[O-],–,–,–,–,–,–
CCOC(=O)C(C)Sc1cc(CS(=O)(=O)c2ccccc2)nc(-c2ccccc2)n1 (stereo not given),–,21µM,–,–,–,–
CC(C)(C)NC(=O)C(c1ccccc1)n1c(=O)c(-c2cc3ccccc3[nH]2)nc2ccccc21 (stereo not given),·,23.1µM,·,·,?,–
CCCCNC(=O)CSc1nc2n[nH]c(C)c2c(=N)n1-c1ccccc1CC,·,·,·,–,·,–
O=CN1Cc2[nH]c3ccccc3c2N(c2ccc(Cl)cc2)C1=O,–,–,–,·,–,–
COc1ccc(NC(=O)c2ccc(-c3nc(CSc4ccc(C)cc4)c(C)o3)cc2)cc1Cl,23µM,?,·,–,–,–
CCN(CC)CCOC(=O)c1ccc(NC(=O)c2cc3cccc(OC)c3oc2=O)cc1,·,?,·,–,–,–
COc1ccccc1CN(Cc1nc2ccccc2c(=O)[nH]1)C(=O)Nc1ccc(C)cc1,–,20.6µM,–,–,–,–
COc1ccc(Cn2c(O)c(/C=N/NC(=O)c3cccnc3)c3ccccc3c2=O)cc1,–,–,–,–,–,–
COc1cccc(-c2csc(N3CCN(C(=O)Nc4ccc(Cl)cc4)CC3)n2)c1,14.6µM,–,–,?,–,–
CCN(CC)C(=O)c1cnn(-c2ccccc2)c1NC(=O)c1ccccc1F,–,4.6µM,–,–,–,–
COC(=O)CC1c2cc(OC)c(OC)cc2CCN1C(=O)Nc1ccc(C)cc1Cl (stereo not given),·,·,·,–,·,–
Nc1cc(=O)[nH]c(SCCSc2ccccc2)n1,?,7.3µM,–,–,?,–
COc1ccc(-c2nc(Cn3c(SCc4cccc(C(F)(F)F)c4)nc4cccnc43)c(C)o2)cc1OC,23.1µM,·,·,–,·,–
O=C(NCc1ccc(F)cc1)c1ccc(NC(=O)N2CC3CCCN3c3ccccc32)cc1 (stereo not given),–,–,·,–,–,–
CCC1=NN(C(=O)COc2ccccc2C)C(O)(c2ccncc2)C1 (stereo not given),–,–,–,–,–,–
CC(C(=O)Nc1cccnc1)N1C(=O)c2ccccc2C1=O (stereo not given),–,–,–,–,–,–
Cc1c2cc(O)c(=O)cc-2oc2cc(O)c(O)cc12,?,?,–,·,?,?
CCCn1c(/C=C/c2cc[n+](C)cc2)nc2ccccc21,–,–,–,?,–,–
COc1ccc(C2=Nn3c(nnc3-c3ccc(OC)cc3OC)SC2)cc1,?,·,·,–,·,·
COc1ccc(Cl)cc1NC(=O)CN1Cc2ccccc2C1=O,–,5.17µM,·,–,?,–
O=C(NCCC1=CCCCC1)C1CCN(S(=O)(=O)c2ccc(Br)s2)CC1,–,16µM,–,–,–,–
SMILES,Nrf2 inh,KB-V1 cytotox,Giardia killer,A549 tox,KB-3-1 cytotox,PI4K2A block
O=c1c(-c2cc3ccccc3o2)[n+]([O-])c2ccccc2n1OCc1ccccn1,–,3.66µM,?,–,–,–
COc1cc(C#Cc2c(-c3cncn3C)n(C)c3ccc(-c4cc(OC)c(OC)c(OC)c4)cc23)cc(OC)c1,?,?,?,–,11.6µM,–
O=C(N/C(=C/c1ccc(Cl)cc1)c1nc2ccccc2[nH]1)c1ccco1,–,12µM,–,–,–,–
CC1CCCCN1S(=O)(=O)c1ccc(C(=O)Nc2ccccc2-c2nc3ccccc3[nH]2)cc1 (stereo not given),23µM,23µM,–,–,?,–
COc1ccc(Cl)cc1NC(=O)CN(C)CC(=O)Nc1ccccc1-c1ccccc1,–,9.2µM,–,–,–,–
C=CCOc1ccc2ccccc2c1CNCCCN1CCOCC1,–,16µM,–,?,–,–
COc1ccc(NS(=O)(=O)c2ccc(C(=O)N3CCN(Cc4ccccc4)CC3)cc2)cc1,21µM,?,–,–,–,–
CSc1ncnc2c1cnn2-c1ccc(C)cc1C,?,–,–,–,–,–
CC(=O)Nc1cccc(S(=O)(=O)N2CCCCCC2)c1,–,–,–,–,–,–
O=C(Nc1ccc(N2CCOCC2)c(Cl)c1)c1ccc(F)cc1,–,15µM,–,–,–,–
Nc1c(C(=O)Nc2ccc(Cl)c(C(F)(F)F)c2)sc2nc(-c3ccncc3)ccc12,7.3µM,·,·,–,·,–
CCCCOc1ccc(C(=O)n2ccc3ccc(-c4ccc5ccn(Cc6ccccc6)c5c4)cc32)cc1,·,·,·,·,·,–
CC(=O)N1CCN(Cc2nc3cc(NC(=O)c4ccccc4Cl)ccc3n2C)CC1,–,–,–,–,–,–
O=C(Cn1c(=O)nc(-c2ccccc2)c2cc(Cl)ccc21)N1CCN(c2ccc(F)cc2)CC1,·,·,·,–,·,–
Cc1ccc(NCc2nc3ccccc3n2C)cc1,·,–,–,–,–,–
CC1=CC2C(C(O)CC3(C)C2CC(C)C32OCOC23COCO3)C2(C)C/C(=C\O)C(=O)C=C12 (stereo not given),21µM,?,–,?,?,–
Clc1nc(NCc2ccco2)c2[nH]cnc2n1,?,–,–,–,–,·
O=C(NC1CCCCN(Cc2ccc(Cl)cc2)C1=O)c1ccc(Cl)cc1Cl (stereo not given),·,·,·,·,·,–
O=C(NC1(C(F)(F)F)N=C(c2ccccc2)NC1=O)c1ccccc1F (stereo not given),–,–,–,–,–,–
Cc1ccc(OCCSc2nc3ccccc3n2CC(=O)N2CCOCC2)cc1,18µM,–,·,–,–,–
O=C(CSc1ccncc1)Nc1ccc2ccccc2c1,–,?,–,–,–,–
CCC(=O)Nc1ccc(S(=O)(=O)Nc2cccc(C)c2)cc1OC,–,18µM,–,–,?,–
CC(=O)c1cccc(NC(=O)c2sc(-n3nc(C)c(Cc4ccc5c(c4)OCO5)c3C)nc2C)c1,9.2µM,·,·,?,·,–
O=C(COc1ccccc1/C=C1\SC(=S)NC1=O)Nc1ccc(F)cc1,23µM,–,–,?,–,–
O=[N+]([O-])c1ccc(CSc2nc3ccccc3[nH]2)cc1,–,21µM,–,–,–,–
COC(=O)c1ccc(/C=N/NC(=O)c2ccccc2Cl)cc1,–,–,–,–,–,–
